A selection: hits, their analogues and other compounds. The true share with any hit is near 7%.
HP1b binding inh: HTS for Inhibitors of HP1-beta Chromodomain Interactions with Methylated Histone Tails; Chromobox protein homolog 1 (Homo sapiens), P83916; AlphaScreen HP1-beta / biotin-H3K9me3 peptide binding; Potency, µM (top dose mostly 114 µM), without a hit: top-dose activity change, negative = inhibition, hits mostly inhibitors; hit rate 0.56% among 390,000; AID 540317, 2011; also: potency is read from the fitted curve at half-maximal effect; nearly all actives have a fitted effect of over 70% in size
Target sequence (P83916 whole entry, looked up): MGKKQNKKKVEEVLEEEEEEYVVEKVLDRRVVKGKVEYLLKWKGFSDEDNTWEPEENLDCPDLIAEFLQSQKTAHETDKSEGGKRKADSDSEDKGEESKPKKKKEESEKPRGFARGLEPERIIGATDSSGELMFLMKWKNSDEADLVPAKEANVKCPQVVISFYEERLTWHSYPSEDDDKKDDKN
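AlphaScreen: HP1-beta (50 nM) preformed 30 min with biotin-H3(1-18)K9me3 peptide (50 nM) in PBS pH 7.4, 0.01% Tween-20. Compound added for 30 min at RT, then streptavidin donor/nickel chelate acceptor beads (10 ug/mL) for 30 min.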
KAT2A inh: qHTS Assay for Inhibitors of GCN5L2; Histone acetyltransferase KAT2A (Homo sapiens), Q92830; hit rate 0.21% among 390,000; GCN5L2 HAT assay, ThioGlo1 CoA-SH fluorescence; Potency, µM (highest dose often 58.9 µM), for inactives: top-dose activity change, negative = inhibition, usual class: inhibitors; also: potency is read from the fitted curve at half-maximal effect; % is scaled to controls: 0 for no effect and ±100 for the full control effect
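Titration-based screen in which CoA formation is detected via maleimide probe ThioGlo1 (50uM) turning fluorescent on thiol reaction; substrates H3(1-25) 75uM and acetyl-CoA 70uM, GCN5L2 20nM, 20 min incubation at room temperature.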
BAZ2B block: qHTS Assay for Inhibitors of BAZ2B | Bromodomain adjacent to zinc finger domain protein 2B (Homo sapiens), Q9UIF8 | AlphaScreen BAZ2B-H3K14Ac peptide displacement | Potency, µM (doses to about 114 µM), for inactives: top-dose activity change, negative = inhibition, usual class: inhibitors | hit rate 4.4% among 360,000; also: potency is read from the fitted curve at half-maximal effect; % is scaled to controls: 0 for no effect and ±100 for the full control effect; nearly all actives have a fitted effect of over 60% in size
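BAZ2B (50 nM) with biotin-H3(5-23)K14Ac peptide (50 nM) in PBS pH 7.4, 0.01% Tween-20, preformed 30 min, then compound 30 min at room temperature; top concentration 110uM. AlphaScreen streptavidin donor/nickel chelate acceptor beads (10 ug/mL final), 20 min dark, signal read.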
PI5P4Ka inh: qHTS for Inhibitors of phosphatidylinositol 5-phosphate 4-kinase (PI5P4K). PI5P4Kalpha enzyme, ADP-Glo luminescence, 60 min; active compounds read low. hit rate 1.2% among 330,000. Phosphatidylinositol 5-phosphate 4-kinase type-2 alpha (Homo sapiens), P48426. max response, %; active = max response of -50% or lower; inconclusive = between -30% and -50%; inactive = -30% or higher; also: value at the top dose of about 77 µM; % is scaled to controls: 0 for no effect and ±100 for the full control effect
Target sequence (P48426 whole entry, looked up): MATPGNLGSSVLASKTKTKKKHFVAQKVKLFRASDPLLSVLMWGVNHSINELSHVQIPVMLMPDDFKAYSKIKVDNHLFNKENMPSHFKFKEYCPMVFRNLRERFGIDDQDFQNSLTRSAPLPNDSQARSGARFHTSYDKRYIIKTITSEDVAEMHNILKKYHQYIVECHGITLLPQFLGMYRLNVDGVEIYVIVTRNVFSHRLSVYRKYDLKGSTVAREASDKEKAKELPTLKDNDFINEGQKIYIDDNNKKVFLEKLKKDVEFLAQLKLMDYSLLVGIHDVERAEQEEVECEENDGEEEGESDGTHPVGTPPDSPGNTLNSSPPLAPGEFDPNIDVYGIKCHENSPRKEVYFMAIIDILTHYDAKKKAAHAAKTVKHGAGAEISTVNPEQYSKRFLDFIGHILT
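Human PI5P4Kalpha with substrate in 0.038 M HEPES pH 7.4, 0.28 mM EGTA, 0.1% CHAPS, 5% DMSO; reaction started with 5 microM ATP (final), 60 min at room temperature. ADP formed read by ADP-Glo luminescence.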
PLK1 PBD inh: qHTS for Inhibitors of PLK1-PDB (polo-like kinase 1 - polo-box domain): Primary Screen; Plk1 PBD binding of FITC phosphopeptide, fluorescence polarization; hit rate 2.8% among 360,000; AID 720504, 2013; Potency, µM, for the others: max response, negative = inhibition, usual class: inhibitors; Serine/threonine-protein kinase PLK1 (Homo sapiens), P53350; also: potency is read from the fitted curve at half-maximal effect; series mostly up to about 57 µM; % is scaled to controls: 0 for no effect and ±100 for the full control effect; nearly all actives have a fitted effect of over 65% in size
JMJD2A Tudor inh: qHTS Assay for Inhibitors of JMJD2A-Tudor Domain | AlphaScreen JMJD2A-Tudor / H3K4me3 peptide binding | hit rate 4.4% among 390,000 | Lysine-specific demethylase 4A (Homo sapiens), O75164 | Potency, µM (doses to about 114 µM), for inactives: at the highest dose activity change, negative = inhibition, hits mostly inhibitors; also: potency is read from the fitted curve at half-maximal effect; % is scaled to controls: 0 for no effect and ±100 for the full control effect; nearly all actives have a fitted effect of over 50% in size
Starred values were filed as active, the others as inactive; ? = inconclusive; nt = no result shown; [ ] = another dose, or the depositor's remark. Unless noted, calls follow the shape of the dose curve; as a rule, active = well fitted curve in the direction sought with a large enough effect; inconclusive = small, poorly fitted or top-dose-only effect, or another doubt; inactive = no such curve, though single readings can be large; an effect the other way counts as inactive or inconclusive.

SMILES	HP1b binding inh	KAT2A inh	BAZ2B block	PI5P4Ka inh	PLK1 PBD inh	JMJD2A Tudor inh
CCOC(=O)c1ccc(NC(=O)c2noc3c2CCCC3)cc1	56%	40%	30%[57.1 µM]	nt	nt	7%
O=C(c1cnccn1)N1CCC2(CC1)CCN(c1ccccc1)CC2	nt	-2%	nt	nt	nt	nt
C=CC[C@@H](CC(=O)N(CCO)Cc1ccccc1)C(=O)NC[C@H](OC(=O)[C@@H](CC=C)Cc1ccc(F)cc1)c1ccccc1	35%	-15%	nt	3	6%	-16%
CCN(CC)c1ccc(NC(=O)C2CC3CCC2C3)cc1 (stereo unspecified)	?	-8%	-68%	-7	-6%	79µM*
COC(=O)c1c(NC(=O)CCCOc2ccc(C(C)(C)C)cc2)sc2c1C(C(=O)OC)CC2 (stereo unspecified)	-24%	?	28µM*	nt	nt	56µM*
CS(=O)(=O)C1=NN2C(=N)/C(=C\c3ccc(OC(=O)c4ccco4)cc3)C(=O)N=C2S1	26%	-12%	50µM*	0	?	-11%
CC(=O)N1CCc2cc(Br)cc(S(=O)(=O)N3CCc4ccccc43)c21	28%	-8%	-1%	7	-12%	-7%[57.1 µM]
COc1ccc(C(=O)COC(=O)c2ccc(Cl)nc2)c(OC)c1	-7%	-13%	79µM*	?	-5%	-14%
Cc1oc(C(C)(C)C)cc1C(=O)N1CCCC1C(=O)O (stereo unspecified)	7%	-3%	-3%	0	-9%	100µM*
COc1ccc(NC(=S)NNS(=O)(=O)c2ccc3ccccc3c2)c(OC)c1	?	-7%	?	?	30µM*	25µM*
CCOC(=O)CC1NCCc2c1[nH]c1ccc(OC)cc21 (stereo unspecified)	14%	-26%	12%	14	9%	-15%
Cc1ccc(C2=NS(=O)(=O)N(C)C(C(=O)NCc3cccs3)=C2)cc1	4%	-19%	-38%	-2	3%	-29%
CCCOc1ccc(N2C(=O)CC(NCc3ccc(S(N)(=O)=O)cc3)C2=O)cc1 (stereo unspecified)	25%	-1%	-12%	1	-3%	-1%
COc1cc(Cl)c(CN2CCC(CCC(=O)NC3CC3)CC2)cc1OC	50%	-1%	-9%	2	-2%	-7%
CCc1ccc(NC(=O)CSc2ccc(-c3cccs3)nn2)cc1	6%	-8%	-5%	nt	nt	-12%
CCC(C)Nc1nc(-c2ccc3c(c2)NC(=O)CO3)cs1 (stereo unspecified)	-1%	-3%	?	3	30µM*	?
COc1ccc(OC)c(CNS(=O)(=O)c2cn(C)cn2)c1	36%	-25%	-4%	-3	-7%	-15%
CCc1nccn1CCC(=O)N1CCCC(Nc2ccc(F)cc2)C1 (stereo unspecified)	13%	1%	-16%[57.1 µM]	7	-10%	-9%
CCC(C)N1CCN(C(=O)c2cc(OC)cc(OC)c2)CC1 (stereo unspecified)	?	2%	79µM*	-8	3%	20µM*
COc1ccnc(CSC(N)=Nc2ccccc2OC)c1	7%	1%	?	?	-27%	45µM*
CCC(C)C1=CC(=Nc2c(C)n(C)n(-c3ccccc3)c2=O)C=C(C(C)CC)C1=O (stereo unspecified)	-20%	-8%	3.5µM*	0	-12%	?
CC(=O)N(C)c1ccc(N=Nc2c(C)[nH]n(-c3ccccc3)c2=O)cc1	?	2%	?	4	2%	?
COc1ccc(OCc2nc(C#N)c(N3CCN(c4ccc(OC)cc4)CC3)o2)cc1	-7%	-5%	?	1	-1%	?
CCOc1ccc(N2CC(NC(=O)C3CCCC3)CC2=O)cc1 (stereo unspecified)	-6%	-9%	2%	nt	nt	-12%
O=C(Cc1ccc(F)cc1)NCc1ccc2c(c1)CCN2C(=O)c1ccc(F)cc1	30%	-5%	-3%	nt	nt	-10%
SMILES	HP1b binding inh	KAT2A inh	BAZ2B block	PI5P4Ka inh	PLK1 PBD inh	JMJD2A Tudor inh
O=[N+]([O-])c1cc(Cl)c(O)c2ncccc12	?	-11%	20µM*	-3	-25%	22µM*
O=C(OCCN1CCOCC1)c1ccccc1	-5%	-2%	-2%	-1	24µM*	?
COc1cc(NC(=O)c2ccc(-n3cnc4cccnc43)cc2)cc(OC)c1	26%	0%	-16%	nt	nt	-14%
COc1ccc(CCN(C)C(=O)Cc2ccc(-c3ccccc3)cc2)cc1OC	-9%	-1%	-17%	-7	-7%	-24%
O=C(CCNS(=O)(=O)c1ccc(Br)cc1)NC1CCCCC1	38%	?	11%	-2	-8%	1%
CCc1noc2nc(C)n(CC(=O)O)c(=O)c12	38%	-3%	-6%	nt	nt	-8%
COc1cc(F)ccc1-c1csc(C(C)(NC(C)=O)c2ccccc2)n1 (stereo unspecified)	nt	nt	nt	1	-13%	nt
CC(C)CC(=O)C(=O)O	31%	nt	nt	-3	3%	-2%
Cc1ccc(-c2cc(C(=O)OCC(=O)N(C)C3CCS(=O)(=O)C3)c3ccccc3n2)o1 (stereo unspecified)	-4%	?	-19%	-19	?	79µM*
CCn1c(SCC(=O)N2CCN(c3ccccc3F)CC2)nnc1-c1ccoc1C	-26%	3%	-30%	2	?	50µM*
C=CCNc1nnc(-c2cccc3ccccc23)o1	nt	nt	nt	nt	nt	11µM*
CS(=O)(=O)c1nc(-c2ccc(F)cc2)cc(C(F)(F)F)n1	64%	0%	-3%	-3	24µM*	-10%
CCc1cccc(CC)c1NC(=S)NCCc1c(C)[nH]c2ccccc12	-16%	-1%	32µM*	9	-6%	45µM*
Cc1c(NS(=O)(=O)c2cc(C(=O)NCc3ccco3)cc(Cl)c2Cl)c(=O)n(-c2ccccc2)n1C	8%	-12%	?	-2	-6%	-31%
CC(C)(C)C#CCn1c(/C=[N+](\[O-])C2CCCCC2)nc2ccccc21	24%	3%	50µM*	0	-12%	?
COc1cccc(CN2CCc3[nH]c(=S)[nH]c(=O)c3C2)c1	47%	-7%	-13%	-4	-7%	-15%
CCN(CC)C(=O)C1CCN(S(=O)(=O)c2ccc3c(c2)CCCN3C(=O)C2CCC2)CC1	68%	-3%	-5%	3	-7%	-21%
CC1CCN(CCCCOc2cccc(C(C)C)c2)CC1	-29%	3%	?	-4	-4%	56µM*
COc1cccc(OC)c1OCCCCN1CCCC1	?	30%	?	1	-5%	7.9µM*
N#CC1=C2SCN(C3CCCCC3)CN2C(=O)CC1c1ccc(Cl)cc1 (stereo unspecified)	?	?	nt	nt	nt	16µM*
